# In PubChem BioAssay (NCATS):
# Inconclusive results are not listed. Values without a mark were called inactive. This is one part of the list. A call without a number means that no potency is given here. Active and inactive are the calls of the source. The call rests on the fitted dose curve; in most records, active means well fitted curve in the direction sought with a large enough effect; inconclusive means small, poorly fitted or top-dose-only effect, or another doubt; inactive means no such curve, though single readings can be large; an effect the other way counts as inactive or inconclusive.
# Columns and labels:
# [1] = molecular target: Tumor susceptibility gene 101 protein (Homo sapiens) (UniProt Q99816); assay: qHTS Assay for Iinhibitors of HIV-1 Budding by Blocking the Interaction of PTAP/TSG101: Hit Validation (AID 651600); further: nearly all actives have a fitted effect of over 70% in size; further: potency means the concentration at half of the fitted maximal effect
# Sequence of Tumor susceptibility gene 101 protein (Homo sapiens) (Q99816 whole entry, looked up, the tested form may be a part): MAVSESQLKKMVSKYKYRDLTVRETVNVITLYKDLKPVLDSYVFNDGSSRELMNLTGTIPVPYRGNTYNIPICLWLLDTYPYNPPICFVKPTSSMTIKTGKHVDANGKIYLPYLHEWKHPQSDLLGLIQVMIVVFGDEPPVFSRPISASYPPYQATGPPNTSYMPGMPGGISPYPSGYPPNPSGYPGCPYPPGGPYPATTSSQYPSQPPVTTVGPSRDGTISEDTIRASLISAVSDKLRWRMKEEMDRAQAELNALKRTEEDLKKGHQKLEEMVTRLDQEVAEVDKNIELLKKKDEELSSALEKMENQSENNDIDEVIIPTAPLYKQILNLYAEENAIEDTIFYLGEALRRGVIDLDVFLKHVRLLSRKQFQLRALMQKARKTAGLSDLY
# How it was run: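 FITC-PTAP peptide (50 nM final) binding to Tsg101 binding domain (10 uM final) was measured by polarization after 20 min at r.t. with compounds, in 10 mM HEPES pH 7.5 buffer with 0.15 M NaCl and 0.01% Tween 20.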
# [2] = molecular target: Rap guanine nucleotide exchange factor 3 (Homo sapiens) (UniProt O95398); assay: Confirmatory qHTS for antagonist of cAMP-regulated guanine nucleotide exchange factor 3 (EPAC1) (AID 1645880); conditions: EPAC1 Rap1B-BODIPY-GDP exchange, fluorescence; activity, negative = inhibition: at 115 µM (top of the series); further: nearly all actives have a fitted effect of over 55% in size; further: potency means the concentration at half of the fitted maximal effect
# Sequence of Rap guanine nucleotide exchange factor 3 (Homo sapiens) (O95398 whole entry, looked up): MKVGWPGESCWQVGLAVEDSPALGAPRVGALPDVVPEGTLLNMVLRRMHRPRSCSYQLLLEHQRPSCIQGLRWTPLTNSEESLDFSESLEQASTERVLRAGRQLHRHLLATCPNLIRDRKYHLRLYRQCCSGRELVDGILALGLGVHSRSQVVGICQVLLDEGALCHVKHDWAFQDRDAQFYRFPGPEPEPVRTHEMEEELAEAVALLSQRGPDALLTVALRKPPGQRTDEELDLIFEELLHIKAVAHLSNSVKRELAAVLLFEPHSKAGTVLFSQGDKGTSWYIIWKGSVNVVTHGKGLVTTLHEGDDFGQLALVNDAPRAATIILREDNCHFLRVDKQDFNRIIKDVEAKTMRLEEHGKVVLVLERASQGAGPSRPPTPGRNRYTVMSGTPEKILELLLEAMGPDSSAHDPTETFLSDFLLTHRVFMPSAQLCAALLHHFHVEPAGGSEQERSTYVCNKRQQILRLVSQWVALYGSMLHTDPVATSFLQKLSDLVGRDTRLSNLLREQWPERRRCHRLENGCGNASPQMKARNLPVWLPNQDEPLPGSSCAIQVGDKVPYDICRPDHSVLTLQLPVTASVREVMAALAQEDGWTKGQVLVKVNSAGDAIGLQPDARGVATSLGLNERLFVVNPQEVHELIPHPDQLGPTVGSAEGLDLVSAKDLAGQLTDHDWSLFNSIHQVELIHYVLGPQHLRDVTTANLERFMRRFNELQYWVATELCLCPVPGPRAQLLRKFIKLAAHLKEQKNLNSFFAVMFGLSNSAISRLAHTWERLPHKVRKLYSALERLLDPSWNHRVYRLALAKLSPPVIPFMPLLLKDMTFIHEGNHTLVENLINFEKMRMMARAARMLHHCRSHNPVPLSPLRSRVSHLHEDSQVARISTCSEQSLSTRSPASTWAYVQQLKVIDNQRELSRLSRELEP
# How it was run: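 Nucleotide exchange uses 100 nM EPAC1, 250 nM RAP1B-BODIPY-GDP and 50 uM GDP, with compounds in a concentration-titration series. After 5 min at room temperature, fluorescence (480 nm ex/540 nm em) is read every 5 min for 30 min. Data are normalized to control ATA and DMSO.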
# [3] = molecular target: Rap guanine nucleotide exchange factor 4 (Homo sapiens) (UniProt Q8WZA2); assay: Confirmatory qHTS for agonist of cAMP-regulated guanine nucleotide exchange factor 4 (EPAC2) (AID 1645884);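 further: nucleotide exchange releases bodipy-GDP from Rap1 and this lowers its fluorescence; nearly all actives have a fitted effect of over 65% in size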; further: potency means the concentration at half of the fitted maximal effect
# Sequence of Rap guanine nucleotide exchange factor 4 (Homo sapiens) (Q8WZA2 whole entry, looked up): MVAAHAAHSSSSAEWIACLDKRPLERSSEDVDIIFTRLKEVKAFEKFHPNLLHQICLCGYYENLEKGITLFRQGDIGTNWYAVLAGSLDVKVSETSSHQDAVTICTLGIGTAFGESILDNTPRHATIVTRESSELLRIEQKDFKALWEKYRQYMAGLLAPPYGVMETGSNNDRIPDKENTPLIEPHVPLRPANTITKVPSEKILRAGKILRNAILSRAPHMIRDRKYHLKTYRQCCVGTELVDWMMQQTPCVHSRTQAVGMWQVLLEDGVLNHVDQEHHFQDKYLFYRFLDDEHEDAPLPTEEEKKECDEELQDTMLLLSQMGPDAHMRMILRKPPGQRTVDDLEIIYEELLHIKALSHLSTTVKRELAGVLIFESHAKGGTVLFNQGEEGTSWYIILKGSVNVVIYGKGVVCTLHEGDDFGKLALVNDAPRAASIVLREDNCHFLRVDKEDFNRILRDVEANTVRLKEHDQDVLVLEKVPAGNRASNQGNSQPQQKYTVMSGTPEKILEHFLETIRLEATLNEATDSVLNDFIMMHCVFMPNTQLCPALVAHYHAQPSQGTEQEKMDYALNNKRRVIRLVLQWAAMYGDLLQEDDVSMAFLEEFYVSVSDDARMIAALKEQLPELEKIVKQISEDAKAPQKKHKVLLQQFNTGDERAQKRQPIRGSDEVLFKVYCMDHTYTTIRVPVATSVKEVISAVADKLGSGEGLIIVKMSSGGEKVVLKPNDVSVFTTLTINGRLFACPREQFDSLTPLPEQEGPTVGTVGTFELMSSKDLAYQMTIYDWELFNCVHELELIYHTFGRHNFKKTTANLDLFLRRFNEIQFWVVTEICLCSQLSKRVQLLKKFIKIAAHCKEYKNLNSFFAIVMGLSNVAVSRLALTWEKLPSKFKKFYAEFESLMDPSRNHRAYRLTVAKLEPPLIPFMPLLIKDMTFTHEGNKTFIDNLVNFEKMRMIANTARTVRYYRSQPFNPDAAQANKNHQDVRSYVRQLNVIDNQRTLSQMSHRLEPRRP
# [4] = molecular target: Rap guanine nucleotide exchange factor 4 (Homo sapiens) (UniProt Q8WZA2); assay: Confirmatory qHTS for antagonist of cAMP-regulated guanine nucleotide exchange factor 4 (EPAC2) (AID 1645885); further: nearly all actives have a fitted effect of over 25% in size; further: potency means the concentration at half of the fitted maximal effect
# [5] = molecular target: Rap guanine nucleotide exchange factor 3 (Homo sapiens) (UniProt O95398); assay: Counterscreen qHTS for agonist of cAMP-regulated guanine nucleotide exchange factor 3 (EPAC1) (AID 1645889); further: nearly all actives have a fitted effect of over 40% in size; further: potency means the concentration at half of the fitted maximal effect
# How it was run: (§1)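 Rap1B-BODIPY-GDP 250 nM + GDP 50 uM; cpds 7-pt, final 9.74 nM–152 uM (activator mode) or from 7.32 nM upwards (inhibitor mode); RT; FI 480/540 nm at 5 and 30 min, then ± cAMP, reread.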
# [6] = molecular target: Rap guanine nucleotide exchange factor 3 (Homo sapiens) (UniProt O95398); assay: Counterscreen qHTS for antagonist of cAMP-regulated guanine nucleotide exchange factor 3 (EPAC1) (AID 1645888);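 further: fluorescence loss as bound BODIPY-GDP is released from Rap1B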
# How it was run: as §1
# [7] = Counterscreen for APE1 Inhibitors: Fluorescent Dye Displacement Assay (AID 2564);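 further: loss of thiazole orange fluorescence as the dye is displaced from duplex DNA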
# How it was run: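 ThO 250 nM + dsDNA 50 nM (THF abasic site, 5'-TAMRA), Tris-HCl pH7.5/50mM NaCl/2 mM MgCl2/0.01% Tween-20; compounds pin-transferred; ex 480/em 540 nm endpoint. Neutral = no compound; no-DNA ThO wells = negative control.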
# [8] = molecular target: Endonuclease 4 (Escherichia coli (strain K12)) (UniProt P0A6C1); assay: Counterscreen for APE1 Inhibitors: qHTS Assay for Inhibitors of Endonuclease IV (AID 2565)
# How it was run: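 Enzymatic AP-site incision assay using a double-stranded THF substrate labelled with TAMRA and BHQ-2; released fluorescence signals activity. Enzyme 2 nM, substrate 50 nM, 15 min compound preincubation.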
# [9] = molecular target: DNA repair nuclease/redox regulator APEX1 (Homo sapiens) (UniProt P27695); assay: Confirmation qHTS Assay for Inhibitors of the Human Apurinic/apyrimidinic Endonuclease 1 (APE1) (AID 2572); conditions: purified APE1, fluorogenic abasic-site DNA cleavage; further: potency means the concentration at half of the fitted maximal effect; nearly all actives have a fitted effect of over 30% in size
# Sequence of DNA repair nuclease/redox regulator APEX1 (Homo sapiens) (P27695 whole entry, looked up): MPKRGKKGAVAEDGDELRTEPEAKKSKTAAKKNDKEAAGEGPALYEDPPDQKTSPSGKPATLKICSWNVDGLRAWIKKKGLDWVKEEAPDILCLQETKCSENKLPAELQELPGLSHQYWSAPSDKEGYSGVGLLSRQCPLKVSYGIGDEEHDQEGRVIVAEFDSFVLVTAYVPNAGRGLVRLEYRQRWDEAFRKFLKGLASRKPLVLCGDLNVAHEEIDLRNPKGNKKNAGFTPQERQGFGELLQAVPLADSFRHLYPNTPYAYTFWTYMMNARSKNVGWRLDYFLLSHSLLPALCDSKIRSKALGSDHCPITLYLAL
# How it was run: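 15 min RT compound–APE1 preincubation → add 50 nM final THF-abasic TAMRA/BHQ-2 dsDNA → immediate kinetic read, 3 × 60 s, Ex 525/Em 598 → Δ fluorescence (read 3 − read 1).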
# [10] = molecular target: DNA repair nuclease/redox regulator APEX1 (Homo sapiens) (UniProt P27695); assay: qHTS FP-Based Assay for Inhibitors of the Human Apurinic/apyrimidinic Endonuclease 1 (APE1) (AID 2573)
smiles,measurement,setting,value
COc1ccc2c3c(cccc13)C(=O)CC2,Potency,[1],18.3 µM (active)
same,Potency,[2],inactive
same,Potency,[3],112 µM (active)
same,Potency,[4],inactive
same,Potency,[5],31.6 µM (active)
COCCn1c2nc(=O)n(-c3ccccc3)c(=O)c-2nc2ccccc21,Potency,[2],inactive
same,Potency,[3],100 µM (active)
same,Potency,[4],75.7 µM (active)
same,Potency,[5],39.8 µM (active)
CCN(CC)c1ccc2cc(S(=O)(=O)c3ccc(Cl)cc3)c(=O)oc2c1,Potency,[1],18.3 µM (active)
same,Potency,[2],inactive
same,Potency,[3],100 µM (active)
same,Potency,[4],42.6 µM (active)
same,Potency,[6],inactive
Cc1cc(/C=C2\SC(=S)N(C)C2=O)c(C)n1-c1ccccc1O,Potency,[2],inactive
same,Potency,[3],100 µM (active)
same,Potency,[4],inactive
same,Potency,[5],89.1 µM (active)
O=c1oc2cc(O)ccc2cc1-c1nnc(Nc2ccccc2F)s1,Potency,[2],inactive
same,Potency,[3],14.1 µM (active)
same,Potency,[4],3.38 µM (active)
same,Potency,[5],3.55 µM (active)
O=S1(=O)C=C(Oc2ccc3ccccc3c2)c2ccccc21,Potency,[2],inactive
same,activation,[3],"-2.76% [at 17.1 µM, percent relative to cAMP agonist control]"
same,"activity change, negative = inhibition",[6],21.2% [at 30.8 µM]
CCN1CCc2c(sc(NC(=O)CSc3ccccc3)c2-c2nc3ccccc3s2)C1,Potency,[1],inactive
same,Potency,[2],inactive
same,Potency,[3],inactive
same,Potency,[4],3.79 µM (active)
same,Potency,[6],inactive
Brc1ccccc1Cn1c(-c2cncs2)nc2ccccc21,Potency,[2],inactive
same,Potency,[3],inactive
same,Potency,[6],inactive
COCc1c(C(=O)N2CCc3ccccc32)oc2ccccc12,Potency,[2],inactive
same,Potency,[3],112 µM (active)
same,Potency,[6],inactive
Cc1ccc(OCc2nc3ccccc3n2CC(C)C)cc1,Potency,[2],inactive
same,Potency,[3],inactive
same,Potency,[4],inactive
same,Potency,[5],inactive
Cc1cccc(N2C(=O)c3cccc4c(N)ccc(c34)C2=O)c1,Potency,[1],2.31 µM (active)
same,Potency,[2],inactive
same,Potency,[3],112 µM (active)
same,Potency,[4],84.9 µM (active)
same,Potency,[5],70.8 µM (active)
CCOc1cccc2sc(N3CCN(C(=O)C(C)(C)C)CC3)nc12,Potency,[2],inactive
same,Potency,[3],inactive
same,outcome,[4],inactive [at 12.7 µM]
same,Potency,[5],inactive
COc1ccc(/C=C2\C(=O)NC(=O)c3ccccc32)cc1OC,Potency,[2],inactive
same,Potency,[3],inactive
same,Potency,[6],inactive
Nc1ccc2c3c(cccc13)C(=O)N(c1ccccc1)C2=O,Potency,[1],3.66 µM (active)
same,Potency,[2],inactive
same,Potency,[3],100 µM (active)
same,Potency,[4],inactive
O=C(NCc1ccc(F)cc1)c1cccc2c1C(=O)c1ccc(N3CCC(Cc4ccccc4)CC3)cc1S2(=O)=O,Potency,[1],10.3 µM (active)
same,Potency,[2],inactive
same,activation,[3],"30% [at 17.1 µM, percent relative to cAMP agonist control]"
same,Potency,[4],inactive
same,"activity change, negative = inhibition",[6],83.7% [at 30.8 µM]
N#Cc1c(-c2cccs2)nc(SCC(=O)c2ccc(Br)cc2)[nH]c1=O,outcome,[7],inactive
same,outcome,[8],inactive
same,Potency,[9],15.8 µM (active)
same,outcome,[10],inactive
same,Potency,[2],22.4 µM (active)
same,activation,[3],"8.4% [at 17.1 µM, percent relative to cAMP agonist control]"
same,Potency,[4],inactive
same,activation,[5],12.5% [at 30.8 µM]
Cc1ccc(/C=C/C(=O)c2ccc(N3CCOCC3)cc2)s1,Potency,[2],inactive
same,Potency,[3],100 µM (active)
same,Potency,[6],inactive
COc1ccccc1NC(=O)/C(C#N)=C/c1cc([N+](=O)[O-])ccc1N1CCCC1,Potency,[1],14.6 µM (active)
same,Potency,[2],inactive
same,Potency,[3],112 µM (active)
same,Potency,[4],75.7 µM (active)
same,Potency,[6],inactive
Cc1ccccc1C(=O)Nc1ccc(C(=O)OCc2cc(=O)n3c4c(sc3n2)CCCC4)cc1,Potency,[2],inactive
same,Potency,[3],inactive
same,Potency,[4],inactive
same,Potency,[5],inactive
Cc1nc(Cl)c2c(n1)NC1=C(O2)C(=O)CCC1,Potency,[1],18.3 µM (active)
same,Potency,[2],inactive
same,activation,[3],"10.5% [at 17.1 µM, percent relative to cAMP agonist control]"
same,Potency,[4],inactive
same,"activity change, negative = inhibition",[6],20% [at 30.8 µM]
Cc1ccc2oc(=O)n(Cc3ccccc3)c2c1,Potency,[2],inactive
same,activation,[3],"5.26% [at 17.1 µM, percent relative to cAMP agonist control]"
same,"activity change, negative = inhibition",[6],1.72% [at 30.8 µM]
COC(=O)CCc1nc2cc(Cl)ccc2n(Cc2ccccc2)c1=O,Potency,[2],inactive
same,Potency,[3],inactive
same,Potency,[6],inactive
Cc1ccc(NC(=O)CSc2nnc(-c3cc4occc4n3C)n2-c2ccccc2C)c(Cl)c1,Potency,[2],inactive
same,Potency,[3],inactive
same,Potency,[6],inactive
COc1ccccc1NC(=O)c1sc2nc(Cc3ccccc3)cc(C(F)(F)F)c2c1N,Potency,[1],13 µM (active)
same,Potency,[2],inactive
same,activation,[3],"-0.606% [at 17.1 µM, percent relative to cAMP agonist control]"
same,Potency,[4],inactive
same,"activity change, negative = inhibition",[6],-9.81% [at 30.8 µM]
O=C(C(=Cc1ccc(O)cc1)c1ccccc1)c1ccccc1,Potency,[2],inactive
same,Potency,[3],inactive
same,Potency,[6],inactive
CC(C)CC(=NNC(=O)c1ccncc1)c1cc(Cl)ccc1O,Potency,[2],inactive
same,Potency,[3],100 µM (active)
same,Potency,[6],inactive
COc1ccc(C(C#N)=Cc2ccccc2OC)cc1,Potency,[2],inactive
same,activation,[3],"-1.43% [at 17.1 µM, percent relative to cAMP agonist control]"
same,"activity change, negative = inhibition",[6],-8.61% [at 30.8 µM]
CCCn1c(O)c(N=Nc2ccc3ccccc3n2)c2ccccc21,Potency,[1],inactive
same,Potency,[2],inactive
same,Potency,[3],100 µM (active)
same,Potency,[4],21.3 µM (active)
same,Potency,[6],inactive
CNc1ccc2c3c(cccc13)C(=O)N(C)C2=O,Potency,[1],2.06 µM (active)
same,Potency,[2],inactive
same,Potency,[3],112 µM (active)
same,Potency,[4],84.9 µM (active)
CCOC(=O)C1=C(C)NC(SC)=C(C#N)C1CC(C)C (stereo not drawn),Potency,[2],inactive
same,Potency,[3],inactive
same,Potency,[4],inactive
same,Potency,[5],inactive
CCOC(=O)c1cc(C)sc1NC(=O)CSC1=NCCS1,Potency,[2],inactive
same,Potency,[4],inactive
same,Potency,[6],inactive
O=C1/C(=C\c2cc(Cl)c(O)c(Cl)c2)SC(=S)N1Cc1ccccc1,Potency,[2],inactive
same,Potency,[4],inactive
same,Potency,[6],inactive
